The text below walks through data of PubChem BioAssay (NCATS).

SMILES strings stand for the structures. Records with an inconclusive call do not appear. Calls of active or inactive are those of the source. The call rests on the fitted dose curve; in most records, active means well fitted curve in the direction sought with a large enough effect; inconclusive means small, poorly fitted or top-dose-only effect, or another doubt; inactive means no such curve, though single readings can be large; an effect the other way counts as inactive or inconclusive.

Assay [1] in a line: qHTS of pediatric cancer cell lines to identify multiple opportunities for drug repurposing: Primary screen for Saos-2 cells (AID 1347097). Further: nearly all actives have a fitted effect of over 40% in size. Further: potency means the concentration at half of the fitted maximal effect. Conditions: Saos-2 viability, CellTiter-Glo ATP luminescence, 48 h; series mostly up to 46 µM. The method in brief: (§1)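 Plated cells (500-1,000 per well, growth media) were allowed to settle for 5 hours, treated with compound dilutions for 48 hours, then lysed with CellTiter-Glo for 15 min at room temperature before luminescence reading.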

Assay [2] can be described thus: qHTS of pediatric cancer cell lines to identify multiple opportunities for drug repurposing: Primary screen for SK-N-SH cells (AID 1347098). Further: nearly all actives have a fitted effect of over 65% in size. Further: potency means the concentration at half of the fitted maximal effect. To be noted: SK-N-SH viability, CellTiter-Glo luminescence, 48 h; series mostly up to 57 µM. The method in brief: (§2)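 Cells (500-1,000/well) rested 5 h, then received compounds for 48 h; metabolically active cells were measured by CellTiter-Glo luminescence. Final concentrations spanned up to 46 µM (MIPE, 11-point) or 0.59 nM-46 µM (NPC, 8-point) in primary screens, 11-point in follow-ups.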

The nature of assay [3]: qHTS of pediatric cancer cell lines to identify multiple opportunities for drug repurposing: Primary screen for NB1643 cells (AID 1347099). Further: potency means the concentration at half of the fitted maximal effect; nearly all actives have a fitted effect of over 50% in size. To be noted: NB1643 neuroblastoma viability, CellTiter-Glo luminescence, 48 h; series mostly up to 46 µM. The method in brief:
as §1

The nature of assay [4]: qHTS of pediatric cancer cell lines to identify multiple opportunities for drug repurposing: Primary screen for LAN-5 cells (AID 1347100). Further: potency means the concentration at half of the fitted maximal effect. Conditions: LAN-5 neuroblastoma viability, CellTiter-Glo luminescence, 48 h; series mostly up to 46 µM. The method in brief:
as §2

Assay [5] can be described thus: qHTS of pediatric cancer cell lines to identify multiple opportunities for drug repurposing: Primary screen for OHS-50 cells (AID 1347103). Further: nearly all actives have a fitted effect of over 40% in size. Further: potency means the concentration at half of the fitted maximal effect. Conditions: OHS-50 osteosarcoma viability, CellTiter-Glo luminescence, 48 h; series mostly up to 57.3 µM. The method in brief: as §2
A short description of assay [6]: qHTS of pediatric cancer cell lines to identify multiple opportunities for drug repurposing: Primary screen for RD cells (AID 1347104). Further: nearly all actives have a fitted effect of over 55% in size. Further: potency means the concentration at half of the fitted maximal effect. Conditions: RD rhabdomyosarcoma viability, CellTiter-Glo luminescence, 48 h; series mostly up to 46 µM. The method in brief:
as §1

A short description of assay [7]: qHTS of pediatric cancer cell lines to identify multiple opportunities for drug repurposing: Primary screen for MG 63 (6-TG R) cells (AID 1347105). Further: nearly all actives have a fitted effect of over 50% in size. Further: potency means the concentration at half of the fitted maximal effect. Conditions: MG 63 (6-TG R) viability, CellTiter-Glo, 48 h; series mostly up to 46 µM. The method in brief: as §1
Assay [8] is described as follows: qHTS of pediatric cancer cell lines to identify multiple opportunities for drug repurposing: Primary screen for control Hh wild type fibroblast cells (AID 1347106). Further: nearly all actives have a fitted effect of over 55% in size. Further: potency means the concentration at half of the fitted maximal effect. Conditions: Hh wild-type fibroblast viability, CellTiter-Glo luminescence, 48 h; series mostly up to 46 µM. The method in brief: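 Viability after 48 h compound treatment at 37C, 500-1,000 cells/well, read as ATP luminescence with CellTiter-Glo. Primary screens used 11-point (MIPE, 0.78 nM-46 µM) or 8-point (NPC, 0.59 nM-46 µM) final concentrations; follow-up screens used 11-point dilutions.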

Assay [9] is described as follows: qHTS of pediatric cancer cell lines to identify multiple opportunities for drug repurposing: Primary screen for Rh41 cells (AID 1347108). Further: nearly all actives have a fitted effect of over 70% in size. Further: potency means the concentration at half of the fitted maximal effect. Conditions: Rh41 rhabdomyosarcoma viability, CellTiter-Glo luminescence, 48 h; series mostly up to 46 µM. The method in brief: as §1
Assay [10] can be described thus: qHTS of pediatric cancer cell lines to identify multiple opportunities for drug repurposing: Confirmatory screen for NB1643 cells (AID 1347109). Further: nearly all actives have a fitted effect of over 45% in size. Further: potency means the concentration at half of the fitted maximal effect. To be noted: NB1643 neuroblastoma cell viability; series mostly up to 45.9 µM. The method in brief: as §2
A short description of assay [11]: qHTS of pediatric cancer cell lines to identify multiple opportunities for drug repurposing: Confirmatory screen for A673 cells (AID 1347110).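 Further: potency means the concentration at half of the fitted maximal effect; cells exposed to compound for 48 h before the viability read; nearly all actives have a fitted effect of over 65% in size.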 Conditions: A673 Ewing sarcoma cell viability; series mostly up to 45.9 µM. The method in brief: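 Cells plated at 500-1,000/well were treated five hours later with multi-point dilutions up to 46 µM final. After two days, CellTiter-Glo was added and luminescence read.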

A short description of assay [12]: qHTS of pediatric cancer cell lines to identify multiple opportunities for drug repurposing: Confirmatory screen for SK-N-MC cells (AID 1347111).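 Further: potency means the concentration at half of the fitted maximal effect; cells exposed to compound for 48 h before the readout; nearly all actives have a fitted effect of over 70% in size.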 To be noted: SK-N-MC cell viability; series mostly up to 45.9 µM. The method in brief:
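Seed 500-1,000 cells/well; rest 5 h at 37 degrees C. Pin-transfer compounds, 11-point titration. Incubate 48 h. Add CellTiter-Glo, 15 min RT, read luminescence.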

A short description of assay [13]: qHTS of pediatric cancer cell lines to identify multiple opportunities for drug repurposing: Confirmatory screen for BT-12 cells (AID 1347112). Further: nearly all actives have a fitted effect of over 55% in size. Further: potency means the concentration at half of the fitted maximal effect. To be noted: BT-12 rhabdoid tumor cells, viability; series mostly up to 45.9 µM. The method in brief:
as §2

Assay [14] can be described thus: qHTS of pediatric cancer cell lines to identify multiple opportunities for drug repurposing: Confirmatory screen for LAN-5 cells (AID 1347113). Further: nearly all actives have a fitted effect of over 65% in size. Further: potency means the concentration at half of the fitted maximal effect. To be noted: LAN-5 neuroblastoma cell viability; series mostly up to 45.9 µM. The method in brief: as §2
The nature of assay [15]: qHTS of pediatric cancer cell lines to identify multiple opportunities for drug repurposing: Confirmatory screen for DAOY cells (AID 1347114). Further: nearly all actives have a fitted effect of over 65% in size. Further: potency means the concentration at half of the fitted maximal effect. To be noted: DAOY medulloblastoma cells viability, cytotoxicity qHTS; series mostly up to 45.9 µM. The method in brief: (§3)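 Viability measured as metabolically active cells via CellTiter-Glo luminescence following 48 hours of compound exposure, 11-point dilutions in confirmatory testing. 500-1,000 cells/well plated 5 hours before dosing; controls were DMSO and 2.3 µM bortezomib.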

A short description of assay [16]: qHTS of pediatric cancer cell lines to identify multiple opportunities for drug repurposing: Confirmatory screen for NB-EBc1 cells (AID 1347115).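 Further: cells exposed to compound for 48 h before the viability read; nearly all actives have a fitted effect of over 45% in size.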 Further: potency means the concentration at half of the fitted maximal effect. Conditions: NB-EBc1 neuroblastoma cells, viability (cytotoxicity); series mostly up to 45.9 µM. The method in brief:
as §2

Assay [17] in a line: qHTS of pediatric cancer cell lines to identify multiple opportunities for drug repurposing: Primary screen for BT-12 cells (AID 1347101). Further: nearly all actives have a fitted effect of over 25% in size. Further: potency means the concentration at half of the fitted maximal effect. To be noted: BT-12 viability, CellTiter-Glo luminescence, 48 h; series mostly up to 57.3 µM. The method in brief:
as §2

Assay [18] is described as follows: qHTS of pediatric cancer cell lines to identify multiple opportunities for drug repurposing: Primary screen for Rh18 cells (AID 1347102). Further: nearly all actives have a fitted effect of over 65% in size. Further: potency means the concentration at half of the fitted maximal effect. Conditions: Rh18 rhabdomyosarcoma viability, CellTiter-Glo luminescence, 48 h; series mostly up to 46 µM. The method in brief:
as §2

A short description of assay [19]: qHTS of pediatric cancer cell lines to identify multiple opportunities for drug repurposing: Primary screen for Rh30 cells (AID 1347107). Further: nearly all actives have a fitted effect of over 75% in size. Conditions: Rh30 rhabdomyosarcoma viability, CellTiter-Glo luminescence, 48 h; series mostly up to 46 µM. The method in brief: as §2
Assay [20] in a line: qHTS of pediatric cancer cell lines to identify multiple opportunities for drug repurposing: Confirmatory screen for SJ-GBM2 cells (AID 1347116). Further: nearly all actives have a fitted effect of over 60% in size. To be noted: SJ-GBM2 glioblastoma cells, viability; series mostly up to 45.9 µM. The method in brief: as §3

As to `O=C(O)c1ccc2cc(-c3ccc(O)c(C45CC6CC(CC(C6)C4)C5)c3)ccc2c1`, the Potency is 0.296 µM (active) in assay [1]; 24.1 µM (active) in [2]; 0.372 µM (active) in assay [3]; 0.59 µM (active) in assay [4]; 0.243 µM (active) in assay [5]; 5.26 µM (active) in [6]. Also, the Potency in [7] is 0.296 µM (active); in assay [9], 5.9 µM (active); in assay [10], 2.93 µM (active); in assay [11], 2.93 µM (active); in assay [12], 1.17 µM (active); in assay [14], 1.47 µM (active). The Potency was 3.69 µM (active) in assay [15] and 0.737 µM (active) in assay [16]. For the same molecule, the Potency entry in assay [8] and in assay [13] was “inactive” each time.
With `CN(c1ncccc1CNc1nc(Nc2ccc3c(c2)CC(=O)N3)ncc1C(F)(F)F)S(C)(=O)=O`, the Potency in [1] was 6.62 µM (active); in [2], 24.1 µM (active); in assay [3] it was 2.35 µM (active); in assay [17], 10.9 µM (active); in assay [5], 5.44 µM (active); in assay [6], 10.5 µM (active). Besides, the Potency in assay [7] is 9.35 µM (active); in [8], 20.9 µM (active); in [9], 9.35 µM (active); in [11], 3.69 µM (active); in [13], 13.1 µM (active); in [14], 4.65 µM (active). In addition, the Potency in [15] was 6.57 µM (active). The Potency result in [18] is “inactive”.
Regarding `CN(C)CC(C)(C)CNc1nn2c(-c3ccccc3)nnc2cc1C1CCC1`, the Potency in assay [1] is 5.9 µM (active); in assay [2], 1.21 µM (active); in assay [3], 0.935 µM (active); in [4], 0.418 µM (active); in assay [5], 1.37 µM (active); in [7], 2.96 µM (active). Also, the Potency in assay [12] was 20.8 µM (active). Also, the Potency entry in assay [8], in assay [19], in assay [10], in assay [13], in assay [14] and in assay [15] was “inactive” each time. In assay [16], the Potency entry was “inactive”.
Consider `NC1(Cc2ccc(Cl)cc2)CCN(c2ncnc3[nH]ccc23)CC1`, for which the Potency was 5.26 µM (active) in assay [1]; 27.1 µM (active) in assay [2]; 20.9 µM (active) in assay [3]; 18.7 µM (active) in [4]; 6.11 µM (active) in assay [5]; 11.8 µM (active) in assay [6]. Also, the Potency was 14.8 µM (active) in assay [7] and 3.32 µM (active) in assay [9]. Moreover, in assay [8], the Potency entry is “inactive”.
For the molecule `COc1cc2ncnc(Nc3ccc(F)c(Cl)c3)c2cc1NC(=O)C=CCN1CCCCC1`, the Potency in assay [1] is 16.6 µM (active); in assay [3], 14.8 µM (active); in assay [4], 14.8 µM (active); in assay [17], 24.3 µM (active); in assay [18], 18.7 µM (active); in assay [5], 7.69 µM (active). Further, the Potency in assay [6] was 29.6 µM (active). Besides, the Potency entry in [7] and in assay [8] was “inactive” in each case.
In the case of `Cn1cc(-c2ccncc2)c(-c2ccc(OCc3ccc4ccccc4n3)cc2)n1`, the Potency in assay [1] is 11.8 µM (active). Also, the Potency entry in assay [2], in assay [18], in assay [7] and in assay [8] was “inactive” in each case.
Turning to `Nc1nc(Nc2ccc(S(N)(=O)=O)cc2)nn1C(=O)c1c(F)cccc1F`, the Potency was 13.2 µM (active) in assay [1]; 8.57 µM (active) in assay [2]; 13.7 µM (active) in assay [17]; 9.68 µM (active) in [5]; 11.8 µM (active) in assay [6]; 14.8 µM (active) in assay [9]. Besides, the Potency entry in assay [18] and in assay [19] was “inactive” throughout.
With `COC(=O)c1ccc2c(C(=Nc3ccc(N(C)C(=O)CN4CCN(C)CC4)cc3)c3ccccc3)c(O)[nH]c2c1`, the Potency was 9.35 µM (active) in assay [1]; 6.07 µM (active) in assay [2]; 2.35 µM (active) in [3]; 2.35 µM (active) in assay [4]; 5.44 µM (active) in assay [5]; 18.7 µM (active) in assay [9]. In addition, the Potency in assay [10] was 16.5 µM (active); in assay [12], 18.5 µM (active); in assay [14], 18.5 µM (active); in [15] it was 26.1 µM (active). Moreover, the Potency entry in assay [13], in assay [16] and in [20] was “inactive” throughout.
For `COC(=O)C[C@](O)(CCCC(C)(C)O)C(=O)O[C@@H]1C(OC)=C[C@]23CCCN2CCc2cc4c(cc2[C@H]13)OCO4`, in assay [1], the Potency is 18.7 µM (active). The Potency entry in [2], in assay [4], in [17], in assay [18], in assay [5] and in assay [6] was “inactive” each time. Further, the Potency entry in assay [7] and in assay [8] was “inactive” each time.
As for `COc1cc2ncn(-c3cc(OCc4ccccc4C(F)(F)F)c(C(N)=O)s3)c2cc1OC`, the Potency was 10.5 µM (active) in assay [1]; 24.1 µM (active) in [2]; 21.7 µM (active) in assay [17]; 1.22 µM (active) in [5]; 1.66 µM (active) in assay [6]; 7.43 µM (active) in assay [7]. Further, the Potency in assay [8] was 18.7 µM (active).
`CC(=O)OCCN1C(=O)c2c(C)nc3ccc(S(=O)(=O)N4CCOCC4)cc3c2C1=O`: the Potency entry in assay [1], in assay [2], in assay [18], in assay [7], in assay [8] and in assay [19] was “inactive” each time. Moreover, in assay [9], the Potency result was “inactive”. Besides, the Potency in [17] was 10.9 µM (active); in assay [5], 24.3 µM (active).
Consider `Clc1ccc2ncc(-c3cccc(NC4CNC4)n3)n2c1`, for which the Potency result in assay [1], in assay [18], in assay [7] and in assay [8] was “inactive” each time. The Potency was 3.41 µM (active) in assay [2], 16.6 µM (active) in assay [4] and 8.63 µM (active) in [17].
